Hit rate of the full screen: of about 220,000 compounds, about 5,700 (2.6%) were called active. Another 18% or so got no clear call; they are omitted. Calls come from the whole dose curve; as a rule, active = well fitted inhibition curve with a large enough effect; inconclusive = small, poorly fitted or top-dose-only effect; inactive = no such curve, though single readings can be large or run the other way. The list comes from a sample in which actives are over-represented; it also holds similar structures and randomly drawn compounds. Entries that show only a call come without a potency.
Potency is the fitted concentration of half-maximal effect.

This assay deals with Lysine-specific demethylase 5B (Homo sapiens) (UniProt Q9UGL1). The experiment in a line: Primary screen for KDM5B Histone Demethylases FDH-coupled qHTS. Note: nearly all actives have a fitted effect of over 70% in size. The conditions noted are these: FDH-coupled NADH fluorescence (FDH is formaldehyde dehydrogenase); series mostly up to 57.7 µM. In outline: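 Inhibition is measured as reduced NADH fluorescence generation from FDH coupling to formaldehyde release. Truncated KDM5BΔAP at 200 nM final acts on H3K4me3 peptide (12.5 µM in substrate mix) in pH 7.5 HEPES buffer with Tween-20, 30 min, room temperature.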
Sequence of Lysine-specific demethylase 5B (Homo sapiens) (Q9UGL1 whole entry, looked up, the tested form may be a part): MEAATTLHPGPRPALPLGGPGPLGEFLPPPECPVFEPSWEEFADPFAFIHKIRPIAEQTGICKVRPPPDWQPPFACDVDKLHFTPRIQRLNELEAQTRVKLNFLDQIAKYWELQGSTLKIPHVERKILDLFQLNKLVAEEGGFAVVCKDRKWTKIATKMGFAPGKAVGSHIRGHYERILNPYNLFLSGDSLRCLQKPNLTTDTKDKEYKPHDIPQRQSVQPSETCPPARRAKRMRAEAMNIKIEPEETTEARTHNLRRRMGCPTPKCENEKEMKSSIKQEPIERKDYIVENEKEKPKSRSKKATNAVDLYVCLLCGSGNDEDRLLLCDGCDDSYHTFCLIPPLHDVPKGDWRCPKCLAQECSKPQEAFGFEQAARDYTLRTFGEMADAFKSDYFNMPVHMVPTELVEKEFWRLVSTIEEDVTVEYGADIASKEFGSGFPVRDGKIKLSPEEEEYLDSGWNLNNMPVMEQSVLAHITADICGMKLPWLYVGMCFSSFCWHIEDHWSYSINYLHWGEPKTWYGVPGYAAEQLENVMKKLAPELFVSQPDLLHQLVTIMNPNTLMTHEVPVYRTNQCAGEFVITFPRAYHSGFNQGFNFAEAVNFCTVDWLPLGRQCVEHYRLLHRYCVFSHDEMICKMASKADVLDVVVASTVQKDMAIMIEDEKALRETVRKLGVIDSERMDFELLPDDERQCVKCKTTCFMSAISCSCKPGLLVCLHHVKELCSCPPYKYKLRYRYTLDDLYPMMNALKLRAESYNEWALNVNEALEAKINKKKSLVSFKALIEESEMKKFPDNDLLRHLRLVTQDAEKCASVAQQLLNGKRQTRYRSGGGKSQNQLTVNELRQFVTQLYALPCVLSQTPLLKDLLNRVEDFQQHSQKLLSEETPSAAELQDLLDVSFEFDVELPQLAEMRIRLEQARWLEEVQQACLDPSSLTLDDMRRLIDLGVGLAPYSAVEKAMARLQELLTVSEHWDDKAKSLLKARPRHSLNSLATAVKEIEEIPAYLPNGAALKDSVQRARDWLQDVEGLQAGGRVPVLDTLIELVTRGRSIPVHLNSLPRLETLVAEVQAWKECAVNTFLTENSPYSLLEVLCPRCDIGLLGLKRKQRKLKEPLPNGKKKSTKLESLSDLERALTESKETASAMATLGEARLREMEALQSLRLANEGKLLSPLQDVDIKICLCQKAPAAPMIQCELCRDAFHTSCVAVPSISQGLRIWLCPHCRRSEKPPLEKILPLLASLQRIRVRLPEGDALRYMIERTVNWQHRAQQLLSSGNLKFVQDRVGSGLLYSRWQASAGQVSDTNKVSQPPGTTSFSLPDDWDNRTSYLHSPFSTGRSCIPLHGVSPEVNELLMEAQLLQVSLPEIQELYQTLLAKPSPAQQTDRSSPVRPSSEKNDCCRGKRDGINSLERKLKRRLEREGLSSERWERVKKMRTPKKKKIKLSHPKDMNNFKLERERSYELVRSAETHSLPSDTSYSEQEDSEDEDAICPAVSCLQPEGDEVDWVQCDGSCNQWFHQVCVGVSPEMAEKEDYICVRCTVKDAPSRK
As to `O=C(Nc1cccc(Cl)c1)N1CCN(c2cc(=O)n3nc(-c4ccco4)sc3n2)CC1`, the Potency entry was “inactive”.

As to `CN(C(=O)Cn1c(=O)n(C)c(=O)c2sccc21)c1ccccc1`, the Potency entry is “inactive”.

On to `Cc1ccc(C)c(-c2cc3c(=O)n(CCNC(=O)Cc4ccsc4)ccn3n2)c1`, for which the Potency result is “inactive”.

`Fc1ccc(-c2ccnc3nc(C4CCC4)nn23)cc1`: the Potency is 31.6 µM (active).

On to `CC(C)NC(=O)c1ccccc1NC(=O)C(Cl)Cl`, for which the Potency entry is “inactive”.

Take `CCCCc1nc(SCC(=O)Nc2nnc(C(C)C)s2)n[nH]1`: the Potency entry is “inactive”.

For the molecule `CCc1ccc(CN(C)C(=O)c2ccc3oc(-c4cccc(F)c4)nc3c2)nc1`, the Potency was 28.2 µM (active).

With `c1ccc([C@@H]2CNC[C@H]2COCC2CC2)nc1`, the Potency was 15.8 µM (active).

With `Cc1ccc(CNC(=O)[C@H](C)NC(=O)[C@@H]2Cc3ccccc3CN2)cc1`, the Potency entry is “inactive”.

On to `Cn1c(=O)[nH]c(=O)c2c1nc(N1CCC(Cc3ccccc3)CC1)n2CCCc1ccccc1`, for which the Potency result is “inactive”.

For the molecule `CCOc1ccc(C2C(C#N)=C(N)N(N(C)C)C3=C2C(=O)CCC3)cc1` (stereo not drawn), the Potency entry is “inactive”.

On to `CCOc1ccccc1NC(=O)NC1CCCCCCC1`, for which the Potency entry was “inactive”.

`COC(=O)[C@@H]1C[C@@H](NC(=O)c2ccc(-c3nnn(C)n3)cc2)CN1C`: the Potency entry was “inactive”.

As for `O=C(c1cc(Cl)cc(Cl)c1)N1CCN(C(=O)c2cc(Cl)ccc2F)CC1`, the Potency entry was “inactive”.

Take `COc1cccc(NC(=O)COc2cc(C)cc3oc(=O)cc(C)c23)c1`: the Potency result was “inactive”.

For `CC(C)C(Nc1ccc([N+](=O)[O-])cn1)c1ccc(Cl)cc1` (stereo not drawn), the Potency entry was “inactive”.

With `CSc1ccc(-c2ccc(C=O)cc2)cc1`, the Potency was 10 µM (active).

As for `O=C(CN1CCN(Cc2ccc(Cl)cc2)C1=O)NCc1ccc(F)cc1`, the Potency result was “inactive”.

Regarding `COCC(=O)N[C@H]1C[C@H]2C(=O)Nc3ccc(/C=C/c4ccc(OC)cc4)cc3C(=O)N2C1`, the Potency was 28.2 µM (active).

In the case of `O=[N+]([O-])c1ccccc1CN1C[C@H](O)C[C@H]1c1nc(-c2ccc(F)cc2)no1`, the Potency is 25.1 µM (active).

With `COc1ccccc1C(=O)N1CCCN(c2nnc3ccccn23)CC1`, the Potency is 31.6 µM (active).

On to `CCN(CC)c1ccc(C(=S)N(C)C)cc1`, for which the Potency result was “inactive”.

Consider `O=C(c1cccc(C(F)(F)F)c1)N1C[C@@H](CO)[C@H](c2ccccn2)C1`, for which the Potency entry is “inactive”.

For `CCc1cccc(CC)c1NC(=O)C(C)Sc1ccc(C)cc1` (stereo not drawn), the Potency result is “inactive”.

With `O=C(Nc1ccc(SC2CCCC2)cc1)C1CCCC1`, the Potency result is “inactive”.

Consider `Cc1noc(C)c1-c1cc(-c2cncnc2)cn2cncc12`, for which the Potency entry was “inactive”.

Regarding `CCc1ccc(N(CC)C(=O)C(=O)c2c[nH]c3ccccc23)cc1`, the Potency result is “inactive”.

With `O=C1Nc2ccc(Br)cc2C(=O)N2CCN(C(=O)C3CCCCC3)C[C@H]12`, the Potency entry is “inactive”.

Values taken from PubChem BioAssay AID1347165 (National Center for Advancing Translational Sciences (NCATS), 2019).
